Bioassay records from PubChem BioAssay.
Most compounds without a hit are left out; they make up all but 8% or so of the library.
FMDV inh: blocks foot and mouth disease virus; AID 1159524; 410,000 tested, 1.2% active; Potency, µM (top dose mostly 57.9 µM), without a hit: at the highest dose activity change, negative = inhibition, hits mostly inhibitors; FMDV antiviral cell-based qHTS; calls by dose curve; tested in HEK293T cells; further: read-out not given here; potency means the concentration at half of the fitted maximal effect; on the % scale 0 is the no-effect control and ±100 the full control effect; nearly all actives have a fitted effect of over 45% in size
MARV entry inh: Marburg virus entry inhibition. Marburg virus pseudotyped entry inhibition, cell reporter. Potency, µM (doses to about 37.8 µM), for the others: at the top dose activity change, negative = inhibition, actives largely listed as inhibitors. 300,000 tested, 1.8% active; calls by dose curve; tested in HEK293 cells; further: potency means the concentration at half of the fitted maximal effect; on the % scale 0 is the no-effect control and ±100 the full control effect
HCV inh: blocks hepatitis C virus; 340,000 tested, 3.4% active; Huh7.5.1 HCVcc-Cre infection, luciferase reporter, 44 h; Potency, µM (doses to about 41.8 µM), for the others: top-dose activity change, negative = inhibition, usual class: inhibitors; active means well fitted inhibition curve with a large enough effect; inconclusive means small, poorly fitted or top-dose-only effect, or another doubt; inactive means no such curve, though single readings can be large or run the other way; further: potency means the concentration at half of the fitted maximal effect; on the % scale 0 is the no-effect control and ±100 the full control effect
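HCVcc-Cre virus at an moi near 0.5 was added right after compound to cells cultured 4 h from seeding (1,000 cells/well). Luciferase activity was determined 44 h later, 15 min after substrate addition at RT.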
SARS PLpro yeast: inhibitors of SARS-CoV papain-like protease in yeast | S. cerevisiae expressing SARS-CoV PLpro, growth rescue | Potency, µM (series often up to 32.9 µM), for inactives: at the top dose activity, positive = growth rescue, hits mostly activators | 330,000 tested, 0.19% active; calls by dose curve; further: potency means the concentration at half of the fitted maximal effect; 0% is about no effect; nearly all actives have a fitted effect of over 55% in size
HCMV antiviral: blocks human cytomegalovirus replication; HFF cells, HCMV-luciferase reporter, 72 h; stronger effect = lower value; activity change, negative = inhibition, % at 57.5 µM; 410,000 tested, 4.5% active; AID 1259415; in the data active means activity change below about -60%; inconclusive means no clear call, values can overlap the other calls; inactive means above about -39%; further: on the % scale 0 is the no-effect control and ±100 the full control effect
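Compounds were evaluated in HFFs infected with an HCMV luciferase reporter virus (MOI 1 PFU/cell). Luciferase in lysates collected 72 h post infection served as the replication measure.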
Lassa entry inh: Lassa virus entry inhibition | 300,000 tested, 1.2% active | Lassa virus pseudotype entry inhibition, cell reporter | Potency, µM (series often up to 37.9 µM), for the others: at the highest dose activity change, negative = inhibition, usual class: inhibitors | AID 540256; calls by dose curve; tested in HEK293 cells; further: potency means the concentration at half of the fitted maximal effect; on the % scale 0 is the no-effect control and ±100 the full control effect; nearly all actives have a fitted effect of over 50% in size
The depositor's hits bear a star; [ ] = dose if it differs, or a comment.

Results for Cc1cc(NC(=O)c2cc([N+](=O)[O-])ccc2Cl)no1 ?
FMDV inh: inconclusive; MARV entry inh: inconclusive; HCV inh: 12%; SARS PLpro yeast: 1%; HCMV antiviral: -33; Lassa entry inh: -25%

What do the screens show for `COc1ccc(C(=O)N2CCCC(c3cc(C(=O)Nc4ccccc4)no3)C2)cc1` (stereo unspecified)?
FMDV inh: 18%; HCMV antiviral: -73*

What do the screens show for `CCc1ccc(NC(=O)N(Cc2cn(CC)c3ccccc23)C2CCCCC2)cc1`?
FMDV inh: 60%; MARV entry inh: inconclusive; HCMV antiviral: -104*; Lassa entry inh: inconclusive

How did Cc1cccc(C(=O)N2CCn3c(nnc3C(=O)NC(C)C)C2)c1C do in these assays?
HCMV antiviral: -13

Results for COc1ccc(Cn2cccc(NC(=O)Nc3ccc(F)cc3)c2=O)cc1 ?
FMDV inh: -30%; HCV inh: inconclusive; SARS PLpro yeast: -1%; HCMV antiviral: inconclusive

How did COC(=O)c1cc(OC)c(OC)cc1NC(=O)c1csc(C)c1 do in these assays?
FMDV inh: -19%; MARV entry inh: -14%[46.1 µM]; HCV inh: -13%; SARS PLpro yeast: inconclusive; HCMV antiviral: -67*; Lassa entry inh: -14%[46.1 µM]

What do the screens show for `Cc1cc(F)cc(-c2cc(C(=O)NCC3CCCCC3)[nH]n2)c1`?
FMDV inh: 10%; HCMV antiviral: -18

Results for Cc1ccc(NC(=O)CCCc2c[nH]c3ccccc23)nc1 ?
FMDV inh: 4%; HCV inh: -22%; SARS PLpro yeast: -1%; HCMV antiviral: -98*

Results for CCN(CC)S(=O)(=O)c1ccc(/C=C/C(=O)Nc2ccc(F)c(F)c2F)cc1 ?
FMDV inh: inconclusive; MARV entry inh: inconclusive; HCV inh: 1.4µM*; SARS PLpro yeast: 11%; HCMV antiviral: -64*; Lassa entry inh: inconclusive

Results for Cc1nnc(SCC(=O)Nc2ccc(-c3nc4ccccc4s3)cc2)s1 ?
FMDV inh: 0%; MARV entry inh: inconclusive; HCV inh: 1%; SARS PLpro yeast: 0%; HCMV antiviral: 58; Lassa entry inh: 10µM*

How did Nc1nnc(N2CCc3ccccc32)s1 do in these assays?
FMDV inh: 18%; MARV entry inh: -12%; HCV inh: 4%; SARS PLpro yeast: -22%; HCMV antiviral: 28; Lassa entry inh: inconclusive

How did N#Cc1ccc(OCc2nnc(SCC(=O)N3CCCc4ccccc43)n2-c2ccccc2)cc1 do in these assays?
FMDV inh: -29%; MARV entry inh: 18µM*; HCV inh: -8%; SARS PLpro yeast: 2%; HCMV antiviral: -3; Lassa entry inh: 26µM*

Results for COc1ccc(CCNC(=O)c2ccc3c(Cl)c4c(nc3c2)CCCC4)c(OC)c1 ?
FMDV inh: inconclusive; MARV entry inh: 1%[46.1 µM]; HCMV antiviral: -94*; Lassa entry inh: -22%[46.1 µM]

Results for O=C(NCc1cccs1)c1ccc(Cn2c(SCc3ccccc3)nc3cccnc32)cc1 ?
FMDV inh: -26%; HCMV antiviral: -14; Lassa entry inh: -29%[46.1 µM]

What do the screens show for `Cc1ccc(C(=O)NNC(=O)CCC(=O)Nc2cc(C)on2)cc1`?
FMDV inh: -12%; MARV entry inh: 1%; HCV inh: 29%; SARS PLpro yeast: 12%; HCMV antiviral: -21; Lassa entry inh: 7%

What do the screens show for `CCc1ccc(NC(=O)c2ccc(F)c(S(=O)(=O)N3CCc4ccccc4C3)c2)cc1`?
FMDV inh: -30%; HCMV antiviral: -68*; Lassa entry inh: inconclusive

What do the screens show for `CC(=O)C(=Nc1ccc(Cl)cc1Cl)NNc1cccc(Cl)c1`?
FMDV inh: 24%; MARV entry inh: inconclusive; HCV inh: 10µM*; SARS PLpro yeast: -26%; HCMV antiviral: -16; Lassa entry inh: 10µM*
